CYP2C19 activ – cytochrome P450 2C19 (human) activation. P33261. recombinant CYP2C19, luciferin-H EGE luminescence; hits give high values; 0 = fully inhibited enzyme, 1 = untreated enzyme. 96,000 tested, under 10 active. activation factor at 5 µM;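 active = activation factor of at least 2 at 5 µM in the primary screen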;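 also: 0 = wells with 2.5 mM tranylcypromine and 1 = vehicle-only wells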
CYP2C19 inhib – inhibitors of human CYP2C19; CYP2C19 Supersomes, luciferin-H EGE luminescence, 30 min; inhibition, % at 5 µM; 96,000 tested, 21% active; AID 778;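 active = CYP2C19 inhibition above a set limit at 5 µM in the primary screen, cut at about 50% in these data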;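 also: plate controls were negative control wells for no effect and 2.5 mM tranylcypromine positive control for full effect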
DAT uptake mod – modulates human dopamine transporter uptake under cocaine; LLC-PK1 hDAT cells, [14C]-dopamine uptake with cocaine IC80; actives deviate in either direction; 110,000 tested, 1.3% active; AID 449768; Q01959; B-score at 10 µM;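 active = Z score or B-score, a plate-position-corrected score, falls beyond the plate's 99.7% confidence bounds, in either direction; inactive = both scores lie inside the 99.7% bounds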;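 also: scored against the spread of the other compound wells on the same plate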
Target sequence (Q01959 whole entry, looked up): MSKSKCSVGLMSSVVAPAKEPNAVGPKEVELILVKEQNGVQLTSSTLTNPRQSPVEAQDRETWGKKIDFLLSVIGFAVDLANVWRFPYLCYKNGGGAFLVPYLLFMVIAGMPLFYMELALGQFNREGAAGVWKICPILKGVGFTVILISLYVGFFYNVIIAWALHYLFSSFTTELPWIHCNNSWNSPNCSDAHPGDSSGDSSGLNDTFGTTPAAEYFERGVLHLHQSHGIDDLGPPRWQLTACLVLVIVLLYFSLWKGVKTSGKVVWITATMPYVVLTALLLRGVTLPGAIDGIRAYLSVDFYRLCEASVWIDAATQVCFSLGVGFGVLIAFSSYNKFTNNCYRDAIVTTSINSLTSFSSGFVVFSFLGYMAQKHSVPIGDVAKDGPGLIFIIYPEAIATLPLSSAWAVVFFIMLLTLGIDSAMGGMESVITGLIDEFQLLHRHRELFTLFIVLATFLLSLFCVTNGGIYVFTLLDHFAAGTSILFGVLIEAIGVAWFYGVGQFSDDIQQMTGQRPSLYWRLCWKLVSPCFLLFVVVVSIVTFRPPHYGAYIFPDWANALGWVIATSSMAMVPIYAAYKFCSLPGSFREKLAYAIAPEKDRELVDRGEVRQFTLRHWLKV
D1 mod – D1 dopamine receptor (human) allosteric modulation. B-score at 10 µM. AID 641. HEK293 D1, CRE-luciferase, dopamine EC30 potentiation; actives deviate in either direction. 58,000 tested, 5.9% active. P21728;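 active = luminescence count or its row- and column-corrected plate score outside the 99.7% band of the plate's sample wells, on either side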
CYP2C9 inhib – blocks human cytochrome P450 2C9; P11712; CYP2C9 Supersomes, luciferin-H conversion, luminescence; inhibition, % at 5 µM; 96,000 tested, 20% active; AID 777;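 active = blocking of liver enzyme CYP2C9 beyond about 50% at 5 µM, limit read from the data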
CYP2C9 act – activators of human CYP2C9. 96,000 tested, 1.4% active. recombinant CYP2C9, luciferin-H conversion, luminescence; hits give high values; factor 1 = untreated enzyme, 0 = blocked. P11712. activation factor at 5 µM;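 active = activation factor of 2 or more for CYP2C9 at a 5 µM dose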;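 also: 0 = sulfaphenazole-blocked wells and 1 = vehicle-only wells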
Starred values were filed as active, the others as inactive. An excerpt weighted towards active compounds, which were near 28% of everything screened.

`CCC(=O)N(CCC(c1ccccc1)c1ccco1)Cc1cccs1` (stereo not given) gave CYP2C19 activ 0.6, CYP2C19 inhib 36, DAT uptake mod -0.24, CYP2C9 inhib 69* and CYP2C9 act 0.3.
For CCCCC(=O)Nc1ccc(NC(=O)c2ccccc2OC)cn1 the results were CYP2C19 activ 0.2, CYP2C19 inhib 78*, DAT uptake mod 0.51, CYP2C9 inhib -247 and CYP2C9 act 3.5*.
CSc1ccc(Cn2nnc(C(=O)NCc3ccccc3)c2N)cc1 was read as CYP2C19 activ 1.2, CYP2C19 inhib -18, DAT uptake mod -0.36, D1 mod 0.14, CYP2C9 inhib 17 and CYP2C9 act 0.8.
For CCCCNc1nc(-c2ccccc2)c(C(=O)OCC)cc1C#N the results were CYP2C19 activ 0.7, CYP2C19 inhib 31, DAT uptake mod 0.4, CYP2C9 inhib 56* and CYP2C9 act 0.4.
Screening CCC(C)[C@H](N)c1cn([C@@H](Cc2cc3ccccc3[nH]2)C(=O)N2CCNCC2)nn1 (stereo not given in full) returned DAT uptake mod -0.00096.
For COC(=O)C1CSc2[nH]c(=O)sc2C1c1ccc(O)c(OC)c1 (stereo not given) the results were CYP2C19 activ 1, CYP2C19 inhib 2, DAT uptake mod 2.3, CYP2C9 inhib 6 and CYP2C9 act 0.9.
Cc1ccc(Cn2cc(SCC(=O)Nc3nccs3)c3ccccc32)cc1 was read as CYP2C19 activ 1.1, CYP2C19 inhib -10, DAT uptake mod -0.38, CYP2C9 inhib 91* and CYP2C9 act 0.1.
`COc1cccc(-c2nc(Cc3ccc(OC)c(OC)c3)no2)c1` gave CYP2C19 activ 0.4, CYP2C19 inhib 58*, DAT uptake mod 0.32, D1 mod 3.8, CYP2C9 inhib 17 and CYP2C9 act 0.8.
For CC(=O)c1c(C)nc(-c2ccc(Cl)cc2)nc1NC(=O)C(C)C the results were CYP2C19 activ 0.4, CYP2C19 inhib 62*, DAT uptake mod 0.047, D1 mod -0.4, CYP2C9 inhib 94* and CYP2C9 act 0.1.
Cc1ccc(OCC(=O)NNC(=O)c2cc3ccccc3o2)cc1C was read as CYP2C19 activ 1, CYP2C19 inhib 1, DAT uptake mod -0.28, CYP2C9 inhib -13 and CYP2C9 act 1.1.
`Cc1nc(-c2cccc(S(=O)(=O)N3CCOCC3)c2)cs1` gave CYP2C19 activ 0.2, CYP2C19 inhib 76*, DAT uptake mod -0.19, D1 mod 0.34, CYP2C9 inhib 66* and CYP2C9 act 0.3.
`COc1ccc(CCNc2nc(-c3cccnc3)cs2)cc1OC` gave CYP2C19 activ 0.2, CYP2C19 inhib 84*, DAT uptake mod 0.037, CYP2C9 inhib 10 and CYP2C9 act 0.9.
For CCc1nccn1S(=O)(=O)c1ccc(Br)cc1Br the results were CYP2C19 activ 0.1, CYP2C19 inhib 92*, DAT uptake mod 0.32, D1 mod 1.4, CYP2C9 inhib 59* and CYP2C9 act 0.4.
For CCOC(=O)N1CCN(c2nc(SC)nc3sc4c(c23)CC(C)(C)OC4)CC1 the results were CYP2C19 activ 0.1, CYP2C19 inhib 87*, DAT uptake mod -0.82, D1 mod -0.2, CYP2C9 inhib 81* and CYP2C9 act 0.2.
For COc1cccc(C(=O)Cn2c(=O)n(CC3CCCO3)c(=O)c3ccccc32)c1 (stereo not given) the results were CYP2C19 activ 0.8, CYP2C19 inhib 19, DAT uptake mod -0.42, D1 mod -0.12, CYP2C9 inhib 42 and CYP2C9 act 0.6.
For CCOC(=O)c1ccc(N2CC(O)=C(c3nc4ccccc4c(=O)[nH]3)C2=N)cc1 the results were CYP2C19 activ 0.6, CYP2C19 inhib 41, DAT uptake mod 0.85, D1 mod -0.017, CYP2C9 inhib -42 and CYP2C9 act 1.4.
O=C(NCc1ccccc1)C(c1cccnc1)N(Cc1ccco1)C(=O)c1ccccn1 (stereo not given) was read as CYP2C19 activ 0.9, CYP2C19 inhib 8, DAT uptake mod 0.51, D1 mod -0.24, CYP2C9 inhib 32 and CYP2C9 act 0.7.
